Records with an inconclusive call do not appear. Calls of active or inactive are those of the source. The call rests on the fitted dose curve; in most records, active means well fitted cell-killing curve with a large enough effect; inconclusive means small, poorly fitted or top-dose-only effect, or effect the other way; inactive means no such curve, though single readings can be large or run the other way.
Potency means the concentration at half of the fitted maximal effect.

This assay in a line: Quantitative highthroughput screen to assess conditional lethalithy of SEM cells grown in RPMI1640 with unreated serum (RPMI+s) (AID 1963883). Further: nearly all actives have a fitted effect of over 35% in size. As to conditions: SEM B-ALL cells, CellTiter-Glo viability, 48 h; series mostly up to 45.8 µM. The method, boiled down:
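Each medium arm—HPLM with 10% dialyzed FBS, or RPMI1640 with 5 mM glucose and 10% untreated or dialyzed FBS—was screened against an 11-point, 3-fold compound titration for 48 h at 37 °C, with CellTiter-Glo luminescence as endpoint.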
In general terms: Cellular ATP, detected with luciferase, serves as a proxy for viable cell number.
For the molecule `CC(=O)NCC(=O)N1[C@H]2CC[C@H]1c1cc(Nc3ncc(C(F)(F)F)c(NC4CCC4)n3)ccc12`, the Potency is 0.105 µM (active).
As for `O=C(O)C[C@H](O)C[C@H](O)C=Cc1c(C2CC2)nc2ccccc2c1-c1ccc(F)cc1`, the figure is 11.8 µM (active); as for `CC(=O)O[C@@]12CO[C@H]1C[C@H](O)[C@@]1(C)C(=O)[C@H](O)C3=C(C)[C@@H](OC(=O)C(O)[C@@H](NC(=O)OC(C)(C)C)c4ccccc4)C[C@@](O)([C@@H](OC(=O)c4ccccc4)[C@@H]21)C3(C)C` (stereo partly specified), “inactive”.
On to `COc1cc(O)c2c(c1)C(=O)c1cc(C)cc(O)c1C2=O`, for which the Potency was 4.07 µM (active).
As for `CC(N[C@H]1CCCC[C@H]1NC(=O)c1ccc(Cl)cc1)c1cccc2ccccc12` (stereo partly specified), the entry is “inactive”; as for `Oc1cc(O)cc(C=Cc2ccc(O)c(O)c2)c1`, 18.7 µM (active); as for `CCC1=C[C@@H]2CN(C1)Cc1c([nH]c3ccccc13)[C@@](C(=O)OC)(c1cc3c(cc1OC)N(C)[C@@H]1[C@@](O)(C(=O)OC)[C@H](OC(C)=O)[C@]4(CC)C=CCN5CC[C@]31[C@@H]54)C2`, 0.0209 µM (active).
`CC(C)N(C[C@H]1O[C@@H](n2cnc3c(N)ncnc32)[C@H](O)[C@@H]1O)C1CC(CCc2nc3ccc(C(C)(C)C)cc3[nH]2)C1` (stereo partly specified): the Potency is 1.05 µM (active).
For the molecule `CN[C@H]1[C@@H](O)[C@@H]2O[C@@H]3O[C@H](C)CC(=O)[C@]3(O)O[C@@H]2[C@@H](NC)[C@H]1O`, the Potency result is “inactive”.
Regarding `C[C@H](NCc1ccc(OCc2cccc(F)c2)cc1)C(N)=O`, the Potency is 0.662 µM (active).
To `CC[C@H]1OC(=O)[C@H](C)[C@@H](O[C@H]2C[C@@](C)(OC)[C@@H](O)[C@H](C)O2)[C@H](C)[C@@H](O[C@@H]2O[C@@H](C)C[C@H](N(C)C)[C@@H]2O)[C@](C)(O)C[C@@H](C)C(=O)[C@H](C)[C@@H](O)[C@]1(C)O` belongs 10.5 µM (active).
